# Most compounds without a hit are left out; they make up all but 1.7% or so of the library.
# KCNH2 WT inh: qHTS for Inhibitors of KCHN2 3.1: Wildtype qHTS. 0.37% of 340,000 active. Voltage-gated inwardly rectifying potassium channel KCNH2 (Homo sapiens), Q12809. activity change, % at 1.84 µM. U2OS, BacMam KCNH2, thallium flux FluxOr; hits give low values;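 active = maximum activity change below -70%; inconclusive = maximum activity change between -70% and -50%; inactive = maximum activity change above -50%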; also: % is scaled to controls: 0 for no effect and ±100 for the full control effect
#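 U2OS cells were transduced with wild-type KCNH2 virus (2.03 x 10^8 / mL) for 4 h at room temperature, then cultured overnight at 37 C. Thallium flux was read with FluxOr dye. Rate constants were normalized to DMSO controls.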
# TRHR agonist: qHTS for Small Molecule Agonists and Allosteric Enhancers of Human TRH Receptor: Primary Screen for Agonists. Thyrotropin-releasing hormone receptor (Homo sapiens), P34981. TRHR cells, calcium flux fluo-8, FDSS agonist mode. activation, % at 2 µM. 0.18% of 360,000 active. AID 493084, 2011; in the data active = activation above about 30%; also: 0% is about no effect
#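 TRHR-expressing cells, plated overnight in medium with 10% serum, were loaded with fluo-8 calcium dye at room temperature. After a 10 s baseline, library compound was pin-added and calcium release was recorded kinetically (ex 480/em 530) as agonist response.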
# TRHR enhancer: qHTS for Small Molecule Agonists and Allosteric Enhancers of Human TRH Receptor: Primary Screen for Enhancers | Thyrotropin-releasing hormone receptor (Homo sapiens), P34981 | TRHR cells, fluo-8 calcium fluorescence, EC20 TRH enhancement | enhancement, % at 2 µM | 0.66% of 360,000 active | AID 493056, 2011; in the data active = enhancement above about 30%; also: 0% is about no effect
#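 Enhancer read-out: after compound pinning and an initial kinetic agonist-mode read, an EC20 of TRH (10 nM final) was injected and fluo-8 calcium signal (Ex 480/Em 530) followed at 1 s/cycle for 100 cycles in TRHR-expressing cells.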
# TRPML1 blocker: qHTS for Inhibitors of the Human Mucolipin Transient Receptor Potential 1 (TRPML1). Mucolipin-1 (Homo sapiens), Q9GZU1. TRPML1-inducible cells, Ca2+ dye fluorescence, FDSS; hits give low values; inhibition of EC80 agonist-evoked calcium signal. activity change, negative = inhibition, % (no concentration beside the values). 0.02% of 390,000 active; in the data active = activity change below about -50%; inconclusive = between about -30% and that limit;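 also: stimulus is agonist 54-4 at its EC80 concentration; % is scaled to controls: 0 for no effect and ±100 for the full control effect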
# Target sequence (Q9GZU1 whole entry, looked up): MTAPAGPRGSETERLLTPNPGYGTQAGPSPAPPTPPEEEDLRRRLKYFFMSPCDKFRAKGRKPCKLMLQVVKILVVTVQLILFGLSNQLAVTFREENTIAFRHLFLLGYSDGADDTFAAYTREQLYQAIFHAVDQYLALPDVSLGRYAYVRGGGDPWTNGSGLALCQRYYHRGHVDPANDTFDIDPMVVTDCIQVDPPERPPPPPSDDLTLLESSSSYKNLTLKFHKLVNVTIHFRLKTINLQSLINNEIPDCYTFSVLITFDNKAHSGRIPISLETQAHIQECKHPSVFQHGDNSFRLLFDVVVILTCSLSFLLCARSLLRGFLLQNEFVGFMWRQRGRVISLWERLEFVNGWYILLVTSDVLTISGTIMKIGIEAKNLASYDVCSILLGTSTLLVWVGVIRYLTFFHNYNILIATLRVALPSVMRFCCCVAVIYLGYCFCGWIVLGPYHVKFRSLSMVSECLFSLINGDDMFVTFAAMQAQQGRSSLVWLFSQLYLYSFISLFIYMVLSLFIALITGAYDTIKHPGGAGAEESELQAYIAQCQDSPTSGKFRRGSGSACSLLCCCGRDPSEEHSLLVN
#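 TRPML1-DL cells, Tet-induced overnight (~16 h, 37 °C) at 1,500 cells/well, were loaded with Ca8 no-wash dye plus quencher for 45-90 min at room temperature. Compounds were pinned during FDSS kinetic reading; agonist 54-4 at EC80 (4 uM final) then added.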
# KCNH2 3.1 block: qHTS for Inhibitors of KCHN2 3.1: Mutant qHTS. activity change, % (tested at about 1.8 µM). U2OS KCNH2 3.1, thallium flux FluxOr; hits give low values. AID 720553, 2013. 0.95% of 340,000 active;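 active = maximum activity change below -70%; inconclusive = maximum activity change from -70% to -50%; inactive = maximum activity change above -50%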;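 also: thallium influx rate constant from kinetic fluorescence after stimulation buffer; % is scaled to controls: 0 for no effect and ±100 for the full control effect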
#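 Steps: virus added to U2OS suspension (4 h, RT, dark); medium with 10% FBS added, cells plated, 37 C overnight; FluxOr/Red40 loading buffer 45 min RT; stimulation buffer, 2 min kinetic read; rate constant normalized.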
# TRPML1 agonist: qHTS for Agonists of the Human Mucolipin Transient Receptor Potential 1 (TRPML1); TRPML1-expressing cells, Ca2+ dye fluorescence, FDSS; Mucolipin-1 (Homo sapiens), Q9GZU1; activation, % (test concentration not listed); AID 624414, 2012; 0.12% of 410,000 active; in the data active = activation above about 50%; inconclusive = mostly about 30% to 49%; also: 0% is about no effect
#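 Tet-induced TRPML1-DL cells, 1,500 per well, cultured overnight, were loaded with a no-wash Ca2+ dye for 45–90 min. Calcium fluorescence was recorded on the FDSS for 110 s after compound addition, before the EC80 agonist (4 uM 54-4) was added.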
# The depositor's hits bear a star; ? = inconclusive; nt = no result given.
SMILES,KCNH2 WT inh,TRHR agonist,TRHR enhancer,TRPML1 blocker,KCNH2 3.1 block,TRPML1 agonist
COc1cccc(CNC(=O)c2ccc(S(=O)(=O)N3CCCCC3)cc2)c1,7,nt,nt,1,21,0
COc1ccc(C2C(C#N)=C(N)Nc3nc4ccccc4n32)cc1 (centres undefined),-113*,0,0,7,11,0
O=C(NCCc1ccccc1)C1CCCN1S(=O)(=O)c1cccc2nsnc12 (centres undefined),11,0,-2,-10,-20,0
CC(C)(C)c1ccc(S(=O)(=O)N2C=CC(C(F)(F)F)=NCC2)cc1,24,0,-9,13,-7,2
O=c1oc2c3c4c(cc2c(C(F)(F)F)c1CCN1CCOCC1)CCCN4CCC3,-2,95*,4,-26,-16,91*
CC(Oc1ccc(Br)cc1)C(=O)N1CCN(c2ccccn2)CC1 (centres undefined),-8,-1,-5,-1,12,1
CCC1(C)CC(=O)c2c(ccc3oc(C(=O)NCc4ccccc4)c(C)c23)O1 (centres undefined),nt,1,6,-16,nt,50*
O=C(O)c1ccccc1NN=Cc1ccccc1,2,nt,nt,-7,-77*,-1
CCOC(=O)N1CCN(C(=O)CSc2nnc3[nH]c(=O)c(C)c(C)n23)CC1,-4,0,2,-1,4,0
Cc1cccc(C2NC(=O)c3ccccc3O2)c1 (centres undefined),-5,0,-2,-3,18,0
CC(CN1CCOCC1)OC(=O)c1ccc2c(c1)OCCO2 (centres undefined),-262*,0,6,12,20,-1
N#C/C(=C\c1cccnc1)c1nc2c(s1)CCCC2,1,2,1,20,-22,1
C[C@H]1CN=C(Nc2ccccc2)N1CCCC1CCCCC1,25,1,-3,5,7,0
Cc1ccccc1N1CCN(Cc2c[nH]c3ccccc23)CC1,21,1,8,3,-85*,0
COc1ccc2c(c1)CCc1c(C(=O)Nc3c(C)nn(Cc4ccccc4)c3C)noc1-2,-6,-2,-4,-11,-71*,3
O=C(CSc1ccccc1)N1CCCC(N2CCN(c3ccccc3)CC2)C1 (centres undefined),14,-1,-4,-15,15,-1
Clc1ccc(-c2ccc(/C=N/Nc3cc(N4CCOCC4)nc(N4CCOCC4)n3)o2)cc1,?,1,-4,58,-95*,1
O=c1cc(CN2CCN(C/C=C/c3ccccc3)CC2)c2cc(O)ccc2o1,-133*,1,3,3,-99*,0
CCc1cc2cccc(C)c2nc1SCC(=O)Nc1cc(C)on1,9,0,40*,9,-2,4
Cc1ccnc(NC(=O)CCC(=O)N(CC(=O)NC(C)(C)C)c2ccc(F)c(Cl)c2)c1,-3,0,0,22,-87*,0
COc1cc(OC)cc(C(=O)Nc2ccc(Nc3ccccc3)cc2)c1,0,0,6,nt,-86*,nt
CCSc1nc(C)c(C)c(=O)[nH]1,-1,-1,8,1,-2,2
CSc1ccc(OC2CCN(Cc3ccccc3)CC2)cc1,?,1,16,-8,-89*,2
CCCN(CCC)CCNC(=O)CCC(=O)Nc1ccc2nc(N3CCOCC3)cc(C)c2c1,3,-2,23,76,-174*,-1
COc1ccc(Nc2nc(NCc3ccco3)nc(N/N=C/c3ccc(O)cc3)n2)cc1,-30,0,0,2,-90*,1
SMILES,KCNH2 WT inh,TRHR agonist,TRHR enhancer,TRPML1 blocker,KCNH2 3.1 block,TRPML1 agonist
CCc1cccc(N2C(=O)CS(=O)(=O)C23C(=O)N(Cc2ccccc2)c2ccc(C)cc23)c1 (centres undefined),nt,0,-9,-4,nt,1
CC1CCCN(CC(=O)Nc2ccc(S(=O)(=O)N3C(C)CCCC3C)cc2)C1 (centres undefined),23,nt,nt,-1,-46,-1
COC(=O)C1CCN(C(=O)COC(=O)Cc2c[nH]c3ccccc23)CC1,-27,1,37*,-8,8,0
CCn1nc(C(=O)OC(C(=O)c2c[nH]c3ccccc23)c2ccccc2)c2ccccc2c1=O (centres undefined),-3,1,-2,-4,-76*,1
Cc1ccc(NC(=O)c2cccc(-n3cnnn3)c2)cc1Cl,-2,0,-7,45,-4,0
O=S(=O)(NC1CCCCC1N1CCN(c2ccc(F)cc2)CC1)c1ccccc1 (centres undefined),27,1,1,12,-81*,2
O=C(NNC(=S)NC(=O)c1ccccc1[N+](=O)[O-])c1ccccc1O,24,2,1,11,27,0
CN(C1CCCCC1)S(=O)(=O)c1cccc2nsnc12,-20,0,0,-15,0,-1
O=C(CSc1nnc(-c2ccccn2)n1-c1ccc(Cl)cc1)Nc1ccc2c(c1)OCO2,10,0,-2,0,-73*,1
CC(C)C[C@H](NC(=O)N1CC(=O)Nc2ccccc21)C(=O)N[C@H](C(=O)O)c1ccccc1,-2,0,33*,nt,5,nt
CN1/C(=C\C=C(/C#N)C(=O)Nc2ccccc2F)C(C)(C)c2ccccc21,-18,114*,19,-1,nt,?
Cc1ccc(-c2cn3nc(N4CCCC(C(=O)NCc5ccccc5F)C4)sc3n2)cc1 (centres undefined),nt,0,30*,7,nt,2
CCC(C)(C)NC(=O)C(c1cccs1)N(CC1CCCO1)C(=O)Cn1nnc2ccccc21 (centres undefined),-2,-1,38*,11,-2,1
COc1ccc(CCNC(=O)CC(c2ccccc2)c2cc(C)ccc2O)cc1OC (centres undefined),-19,1,-10,nt,22,nt
CCOc1ccc(-c2c(C)sc3nc[nH]c(=O)c23)cc1,1,0,-4,-14,-4,0
COc1cc(NC(=O)C[n+]2ccc(C(=O)c3ccccc3)cc2)cc(OC)c1,0,nt,nt,-3,-18,0
CC(=O)NCCNC(=O)c1ccc2c(=O)n(CCc3ccccc3)c(=O)[nH]c2c1,nt,0,6,-11,nt,1

# Source: PubChem
